This is an account of results in PubChem BioAssay (NCI).

Holding throughout (experiment): NCI-60 one-dose screen, 48 h (100 = growth as untreated, 0 = no growth, -100 = all killed)
For experiment [1], the system named is T-47D breast. As to conditions: 10 µM unless noted.
Experiment [2] deals with BT-549 breast. As to conditions: 10 µM unless noted.
The subject of experiment [3] is MCF7 breast.
Experiment [4] deals with HCT-116 colon. As to conditions: 10 µM unless noted.
For experiment [5], the system named is HCC-2998 colon. Conditions: 10 µM unless noted.
The subject of experiment [6] is KM12 colon. Conditions: 10 µM unless noted.
Experiment [7] has as its system SW-620 colon. As to conditions: 10 µM unless noted.
Experiment [8] has as its system MDA-MB-435 melanoma. Conditions: 10 µM unless noted.

“And” between values parts separate entries of the source, which are not always exact repeats. Equal entries are not always repeated. About 83,000 compounds went through this panel and 20% of them were active in at least one assay; those are over-represented in the sample as a whole.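 96-well plates, one dose, 48 hours. Percent growth reported; active if below 10.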 A number with no mark means an inactive call. The source made the active and inactive calls.

Regarding `O=C1C2=C(Nc3cc(Cl)ccc3N2)OC1c1c[nH]c2ccc(COc3ccccc3)cc12` (stereo not drawn), the growth in experiment [1] is 68.4%; in experiment [2] it was 26.7%; in experiment [3] (10 µM unless noted) it was 64.2%; in experiment [4] it was 72.4%; in experiment [5], 83.7%; in experiment [6], 87.1%.
Regarding `CCC/C(=N/NC(N)=O)c1ccco1`, the growth in experiment [1] is 72.6%; in experiment [2], 97.4%; in experiment [7], 102%; in experiment [3] (10 µM unless noted), 92.1%; in experiment [4], 99.7%; in experiment [5], 104%. The growth in experiment [6] is 103%.
Regarding `OCCSc1ccc(Cl)cc1`, the growth in experiment [1] is 101% and 72.3%; in experiment [2] it was 111% and 94.7%; in experiment [7] it was 104%; in experiment [3] (10 µM unless noted) it was 106% and 89.3%; in experiment [4], 110% and 94.4%; in experiment [5] it was 106% and 108%. In experiment [6], the growth was 117% and 102%.
As for `O=C(c1ccc(Cl)cc1)C1C(c2ccccc2)C1[N+](=O)[O-]` (stereo not drawn), the growth in experiment [1] is 89.3%; in experiment [2], 99.3%; in experiment [7], 104%; in experiment [3] (10 µM unless noted) it was 96%; in experiment [4] it was 106%; in experiment [5], 96.9%. In addition, the growth in experiment [6] is 97.9%.
Take `N#CC(=S)Nc1ccc(Cl)c(Cl)c1`: the growth in experiment [1] was 13.2%; in experiment [2], -4.25% (active); in experiment [7] it was 19.6%; in experiment [3] (10 µM), 5.23% (active); in experiment [3] (100 µM), -23.4% (active) and -100% (active); in experiment [4] it was 4.91% (active). The growth in experiment [5] was 20.2%; in experiment [6] it was 2.62% (active).
In the case of `CC(O)CCNC(c1ccccc1)C(O)c1ccccc1` (stereo not drawn), the growth in experiment [1] is 99.2%; in experiment [2], 110%; in experiment [7], 110%; in experiment [3] (10 µM unless noted) it was 99.9%; in experiment [4], 100%; in experiment [5], 111%. The growth in experiment [6] is 114%.
Turning to `C(=N\OCCc1ccccc1)/c1ccccn1`, the growth was 114% in experiment [1]; 138% and 102% in experiment [2]; 110% and 111% in experiment [7]; 92.9% and 105% in experiment [3] (10 µM unless noted); 112% and 102% in experiment [4]; 113% and 107% in experiment [6].
With `O=C1Cc2ccccc2C(=O)N1`, the growth in experiment [1] was 71.1%; in experiment [2] it was 101%; in experiment [7], 56.6%; in experiment [3] (10 µM unless noted), 56.8%; in experiment [4], 6.29% (active); in experiment [5] it was 103%. Further, the growth in experiment [6] is 102%.
Consider `CCOC(=O)C1=CC(=O)CC(C)(C)O1`, for which the growth in experiment [1] was 110% and 107%; in experiment [2], 99.2% and 117%; in experiment [7] it was 96.5% and 105%; in experiment [3] (10 µM unless noted) it was 109%; in experiment [4] it was 96.8% and 110%; in experiment [5] it was 102% and 108%. Further, the growth in experiment [6] was 107% and 76.9%.
Consider `COc1cc(Cl)ccc1C`, for which the growth in experiment [1] was 94.9%; in experiment [2] it was 102%; in experiment [7] it was 52.8%; in experiment [3] (10 µM unless noted), 56.8%; in experiment [4], 59%; in experiment [5], 105%. In experiment [6], the growth was 92.8%.
Turning to `OCc1cccc(F)c1`, the growth in experiment [1] is 94.6%; in experiment [2], 104%; in experiment [7], 50%; in experiment [3] (10 µM unless noted), 62.1%; in experiment [4], 55.2%; in experiment [6], 108%.
Consider `Cc1cc(=NO)cc(C)n1O`, for which the growth in experiment [1] is 94.4%; in experiment [2], 82.8%; in experiment [7], 100%; in experiment [3] (10 µM unless noted) it was 87.6%; in experiment [4] it was 97.3%; in experiment [5], 120%. Besides, the growth in experiment [6] is 110%.
As to `COc1ccc(COC=O)cc1`, the growth was 91.2% in experiment [1]; 110% in experiment [2]; 99.3% in experiment [3] (10 µM unless noted); 99.1% in experiment [4]; 94.3% in experiment [5]; 103% in experiment [6].
With `O=C1C=CC(n2cc(F)c(=O)[nH]c2=O)O1` (stereo not drawn), the growth was 65.5% in experiment [1]; 43% in experiment [2]; 79.7% in experiment [7]; 30.1% in experiment [3] (10 µM unless noted); 40% in experiment [4]; 22.3% in experiment [5]. Also, in experiment [6], the growth is 51.6%.
`O=C1c2ccccc2CN1c1ccccc1`: the growth in experiment [1] is 95.8%; in experiment [2], 96.6%; in experiment [8], 97.9%; in experiment [3] (10 µM unless noted), 106%; in experiment [4] it was 91.7%; in experiment [6], 101%.
On to `Cc1ccc2cccc([N+](=O)[O-])c2n1`, for which the growth in experiment [1] is 97.4% and 97.8%; in experiment [2] it was 121% and 93.5%; in experiment [7], 119% and 103%; in experiment [3] (10 µM unless noted) it was 105% and 95.7%; in experiment [4], 114% and 97.7%; in experiment [5], 102% and 103%. In experiment [6], the growth is 111% and 107%.
Take `NC(=O)Cc1nc(O)cc(=O)[nH]1`: the growth was 88.5% in experiment [1]; 109% in experiment [2]; 104% in experiment [7]; 95.5% in experiment [3] (10 µM unless noted); 110% in experiment [4]; 100% in experiment [5]. Further, the growth in experiment [6] is 106%.
With `C/C(CC(C)C)=N/NC(N)=S`, the growth in experiment [1] was 39%; in experiment [2], 107%; in experiment [7], 85.4%; in experiment [3] (10 µM unless noted) it was 21.3%; in experiment [4] it was 11.8%; in experiment [5], 101%. Besides, the growth in experiment [6] is 101%.
In the case of `CNc1ccc(O)cc1`, the growth is 108% and 101% in experiment [1]; 107% and 103% in experiment [2]; 103% and 89.9% in experiment [7]; 94.9% and 110% in experiment [3] (10 µM unless noted); 108% and 97.3% in experiment [4]; 124% and 105% in experiment [5]. Moreover, the growth in experiment [6] was 112% and 91.3%.
For `COc1ccc(CCn2cnn3c(=O)c4ccccc4nc3c2=O)cc1OC`, the growth in experiment [1] was 113% and 103%; in experiment [2], 91.4% and 114%; in experiment [7], 101% and 112%; in experiment [3] (10 µM unless noted), 106% and 100%; in experiment [4] it was 99.4% and 107%; in experiment [5] it was 104% and 111%. In experiment [6], the growth was 94.4% and 103%.
As to `Cc1c(Cl)c(C)c(Cc2c(C)c(Cl)c(C)c(Cl)c2O)c(O)c1Cl`, the growth was 1.53% (active) in experiment [1]; 22.6% in experiment [2]; 17.1% in experiment [7]; 1.6% (active) in experiment [3] (10 µM unless noted); 3.19% (active) in experiment [4]; 25.7% in experiment [5]. The growth in experiment [6] was 15.7%.
`CCCC(=O)Oc1ccc2ccccc2c1`: the growth in experiment [1] was 92.2%; in experiment [8], 106%; in experiment [7], 92.1%; in experiment [3] (10 µM unless noted) it was 101%; in experiment [4], 101%; in experiment [5], 97.9%. Also, the growth in experiment [6] was 113%.
As to `CCOC(=O)c1ccc(N2C(=O)C(Cl)(c3ccccc3)C2c2ccco2)cc1` (stereo not drawn), the growth in experiment [1] was 30.4%; in experiment [2] it was 76.5%; in experiment [7] it was 77.6%; in experiment [3] (10 µM unless noted) it was 62.4%; in experiment [4], 54%; in experiment [5], 95.8%. In experiment [6], the growth is 83.5%.
`S=c1ccc2ccccc2[nH]1`: the growth in experiment [1] was 90.1% and 91.2%; in experiment [2], 100% and 104%; in experiment [7] it was 106% and 104%; in experiment [3] (10 µM unless noted), 99.5% and 103%; in experiment [4], 95.9% and 102%; in experiment [6], 106% and 103%.
Consider `O=[N+]([O-])c1ccc(NC(c2ccccc2)c2ccc3cccnc3c2O)cc1` (stereo not drawn), for which the growth in experiment [1] is 37.2%; in experiment [2], 39%; in experiment [7], 23.9%; in experiment [3] (10 µM unless noted) it was 17.3%; in experiment [4], 28%; in experiment [5], 29.8%. Moreover, in experiment [6], the growth was 28%.
For the compound `CC(=O)/C(N=Nc1ccc(S(=O)(=O)c2ccc(N=N/C(C(C)=O)=C(/C)O)cc2)cc1)=C(\C)O`, the growth in experiment [1] is 113%; in experiment [8] it was 118%; in experiment [3] (10 µM unless noted) it was 96.1%; in experiment [4] it was 93.2%; in experiment [5], 96.4%; in experiment [6], 94.8%.
Consider `O=C(OCc1ccccc1)c1ccccc1`, for which the growth in experiment [1] is 96% and 87.9%; in experiment [2], 109% and 102%; in experiment [3] (10 µM unless noted), 107% and 94.3%; in experiment [4], 108% and 93.7%; in experiment [5], 102% and 93.9%; in experiment [6], 104% and 102%.
For the compound `CCCC(=O)OCC(COC(=O)CCC)OC(=O)CCC`, the growth is 85.3% in experiment [1]; 106% in experiment [2]; 95.6% in experiment [7]; 93.9% in experiment [3] (10 µM unless noted); 98.8% in experiment [4]; 103% in experiment [6].
